Assay results reported in the supplement of paper PMC9950053.
Where a name gives a salt, the structure may show the parent alone.

The compounds below were run on Danio rerio larvae (5 dpf) (assay: combined upward orientation toward moving lines (periods 7-14) minus DMSO control (percentage points); higher = more orientation with moving lines than DMSO larvae). Conditions: 10 µM; exposure time: 3 h pre-incubation + 3 h imaging.
Experimental: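 Wild-type 5 dpf zebrafish larvae (n=48 per drug, 96-well plates, 28.5 °C) were exposed to Tocris FDA-approved library compounds at 10 µM (0.1% DMSO) for 3 h before and 3 h during imaging. Images were taken every 6 s during visual and acoustic stimuli, and larvae were tracked with Z-LaP Tracker. Each measure is the treated-group mean minus the DMSO control mean (n=844), in percentage points. This mapping covers compounds with 5-character plate codes.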

First: CN(C)C(=N)NC(=N)N [Metformin hydrochloride]
Second: CNS(=O)(=O)Cc1ccc2[nH]cc(CCN(C)C)c2c1 [Sumatriptan succinate]
The “combined upward orientation toward moving lines” value of the first is higher: 1.11 for the first, -8.09 for the second.

Going from `C#CCN[C@@H]1CCc2ccccc21` [Rasagiline mesylate] to `CN[C@H]1CC[C@@H](c2ccc(Cl)c(Cl)c2)c2ccccc21` [Sertraline hydrochloride], the “combined upward orientation toward moving lines” value falls from -1.34 to -5.13.

Going from `CC(=O)Oc1cc2c(s1)CCN(C(C(=O)C1CC1)c1ccccc1F)C2` (configuration not stated) [Prasugrel] to `Cc1cc2c(s1)Nc1ccccc1N=C2N1CCN(C)CC1` [Olanzapine], the “combined upward orientation toward moving lines” value rises from -5.5 to 3.25.

Going from `CCc1nc(N)nc(N)c1-c1ccc(Cl)cc1` [Pyrimethamine] to `O=C(O)C[C@H](O)C[C@H](O)/C=C/c1c(C2CC2)nc2ccccc2c1-c1ccc(F)cc1` [Pitavastatin calcium], the “combined upward orientation toward moving lines” value falls from 7.4 to 2.14.

Going from `OCc1cc(C(O)CNCCCCCCOCCCCc2ccccc2)ccc1O` (configuration not stated) [Salmeterol xinafoate] to `CCCCCCCN(CC)CCCC(O)c1ccc(NS(C)(=O)=O)cc1` (configuration not stated) [Ibutilide hemifumarate], the “combined upward orientation toward moving lines” value rises from -1.98 to -0.0944.

First: CC(C)COCC(CN(Cc1ccccc1)c1ccccc1)N1CCCC1 (configuration not stated) [Bepridil hydrochloride]
Second: CC(C)(C(=O)O)c1ccc(C(O)CCCN2CCC(C(O)(c3ccccc3)c3ccccc3)CC2)cc1 (configuration not stated) [Fexofenadine hydrochloride]
The “combined upward orientation toward moving lines” value of the first is higher: 3.56 for the first, 1.12 for the second.

Going from `OCCN1C[C@H](O)[C@@H](O)[C@H](O)[C@H]1CO` [Miglitol] to `C[C@H]1O[C@H](O[C@H]2[C@H](O)[C@@H](O)[C@@H](O[C@H]3[C@H](O)[C@@H](O)C(O)O[C@@H]3CO)O[C@@H]2CO)[C@H](O)[C@@H](O)[C@@H]1N[C@H]1C=C(CO)[C@@H](O)[C@H](O)[C@H]1O` (some centres not stated) [Acarbose], the “combined upward orientation toward moving lines” value rises from -1.58 to 4.65.

Compared with `N#C[C@@H]1C[C@@H]2C[C@@H]2N1C(=O)[C@@H](N)C12CC3CC(CC(O)(C3)C1)C2` [Saxagliptin hydrochloride], `C[C@@H]1C[C@H]2[C@@H]3CCC4=CC(=O)C=C[C@]4(C)[C@@]3(F)[C@@H](O)C[C@]2(C)[C@@]1(O)C(=O)CO` [Dexamethasone] is lower in “combined upward orientation toward moving lines” value: -3.59 for the first, -5.03 for the second.

Going from `CNCc1ccc(-c2[nH]c3cc(F)cc4c3c2CCNC4=O)cc1` [Rucaparib camsylate] to `COc1cc2nccc(Oc3ccc(NC(=O)C4(C(=O)Nc5ccc(F)cc5)CC4)cc3)c2cc1OC`, the “combined upward orientation toward moving lines” value falls from 2 to -10.5.

Compared with `COCCc1ccc(OCC(O)CNC(C)C)cc1` (configuration not stated) [Metoprolol tartrate], `COc1ccccc1OCC(O)CN1CCN(CC(=O)Nc2c(C)cccc2C)CC1` (configuration not stated) [Ranolazine dihydrochloride] is higher in “combined upward orientation toward moving lines” value: -3.38 for the first, 4.03 for the second.

Going from `Clc1ccc2nsnc2c1NC1=NCCN1` [Tizanidine hydrochloride] to `CCCc1nn(C)c2c(=O)[nH]c(-c3cc(S(=O)(=O)N4CCN(C)CC4)ccc3OCC)nc12` [Sildenafil citrate], the “combined upward orientation toward moving lines” value rises from -5.19 to 0.372.

Going from `O=C1CCc2ccc(OCCCCN3CCN(c4cccc(Cl)c4Cl)CC3)cc2N1` [Aripiprazole] to `O=c1n(CCCN2CCN(c3cccc(Cl)c3)CC2)nc2ccccn12` [Trazodone hydrochloride], the “combined upward orientation toward moving lines” value rises from -7.24 to -3.19.

First: CNC(=O)c1cc(Oc2ccc(NC(=O)Nc3ccc(Cl)c(C(F)(F)F)c3)cc2)ccn1 [Sorafenib]
Second: CC(C)OC(=O)C(C)(C)Oc1ccc(C(=O)c2ccc(Cl)cc2)cc1 [Fenofibrate]
The “combined upward orientation toward moving lines” value of the first is lower: -23.2 for the first, 6.13 for the second.

First: OC(c1cc(C(F)(F)F)nc2c(C(F)(F)F)cccc12)C1CCCCN1 (configuration not stated) [Mefloquine hydrochloride]
Second: CN(C)CCc1c[nH]c2ccc(C[C@H]3COC(=O)N3)cc12 [Zolmitriptan]
The “combined upward orientation toward moving lines” value of the first is higher: 5.79 for the first, -1.47 for the second.

Compared with `CC(=O)Nc1ccc(O)cc1` [Acetaminophen], `NC(=O)OCC(COC(N)=O)c1ccccc1` [Felbamate] is higher in “combined upward orientation toward moving lines” value: -1.22 for the first, 4.58 for the second.

Compared with `N#Cc1ccc2[nH]cc(CCCCN3CCN(c4ccc5oc(C(N)=O)cc5c4)CC3)c2c1` [Vilazodone hydrochloride], `COc1cc(N)c(Cl)cc1C(=O)NC1CCN(CCCOc2ccc(F)cc2)CC1OC` (configuration not stated) [Cisapride] is lower in “combined upward orientation toward moving lines” value: -4.15 for the first, -4.69 for the second.

Going from `COc1ccccc1Oc1c(NS(=O)(=O)c2ccc(C(C)(C)C)cc2)nc(-c2ncccn2)nc1OCCO` [Bosentan] to `COc1cc([C@@H]2c3cc4c(cc3[C@@H](O[C@@H]3O[C@@H]5CO[C@@H](C)O[C@H]5[C@H](O)[C@H]3O)[C@H]3COC(=O)[C@H]23)OCO4)cc(OC)c1O` [Etoposide], the “combined upward orientation toward moving lines” value falls from -0.697 to -2.65.

First: CCCC1O[C@@H]2C[C@H]3[C@@H]4CCC5=CC(=O)C=C[C@]5(C)[C@H]4[C@@H](O)C[C@]3(C)[C@]2(C(=O)CO)O1 (some centres not stated) [Budesonide]
Second: CC[C@H]1OC(=O)[C@H](C)[C@@H](O[C@H]2C[C@@](C)(OC)[C@@H](O)[C@H](C)O2)[C@H](C)[C@@H](O[C@@H]2O[C@H](C)C[C@H](N(C)C)[C@H]2O)[C@](C)(O)C[C@@H](C)CN(C)[C@H](C)[C@@H](O)[C@]1(C)O [Azithromycin]
The “combined upward orientation toward moving lines” value of the first is higher: 0.263 for the first, -3.81 for the second.

In the case of `NS(=O)(=O)c1cc2c(cc1Cl)NC(C1CC3C=CC1C3)NS2(=O)=O` (configuration not stated) [Cyclothiazide], the “combined upward orientation toward moving lines” value was -2.57.
